Measurements from PubChem BioAssay (Tox21).
“And” between values parts separate entries of the source, which are not always exact repeats. Equal values may be shown once. Records with an inconclusive call do not appear. The source made the active and inactive calls. Unless noted, calls come from the whole dose curve; as a rule, active = well fitted curve in the direction sought with a large enough effect in the repeat runs; inconclusive = weak or mixed curves; inactive = no such curve, though single readings can be large; an effect the other way counts as inactive or inconclusive.

How the values were obtained:
[1] = qHTS assay to identify small molecule antagonists of the estrogen related receptor (ERR) signaling pathway from Tox21 library - cell viability counter screen (AID 1224834); note: nearly all actives have a fitted effect of over 30% in size; note: potency is the fitted concentration of half-maximal effect
In short: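 ERR reporter cells were plated 6 h before compound addition, then exposed to test compounds in DMSO for 17.5 h at 37 C. Viability was read as CellTiter-Fluor fluorescence after a 30-minute incubation at 37 C.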

[2] = target: Luciferin 4-monooxygenase (Photinus pyralis) (UniProt P08659); assay: qHTS assay to identify small molecule inhibitors of firefly luciferase (AID 1224835); note: nearly all actives have a fitted effect of over 25% in size
Luciferin 4-monooxygenase (Photinus pyralis), sequence (P08659 whole entry, looked up): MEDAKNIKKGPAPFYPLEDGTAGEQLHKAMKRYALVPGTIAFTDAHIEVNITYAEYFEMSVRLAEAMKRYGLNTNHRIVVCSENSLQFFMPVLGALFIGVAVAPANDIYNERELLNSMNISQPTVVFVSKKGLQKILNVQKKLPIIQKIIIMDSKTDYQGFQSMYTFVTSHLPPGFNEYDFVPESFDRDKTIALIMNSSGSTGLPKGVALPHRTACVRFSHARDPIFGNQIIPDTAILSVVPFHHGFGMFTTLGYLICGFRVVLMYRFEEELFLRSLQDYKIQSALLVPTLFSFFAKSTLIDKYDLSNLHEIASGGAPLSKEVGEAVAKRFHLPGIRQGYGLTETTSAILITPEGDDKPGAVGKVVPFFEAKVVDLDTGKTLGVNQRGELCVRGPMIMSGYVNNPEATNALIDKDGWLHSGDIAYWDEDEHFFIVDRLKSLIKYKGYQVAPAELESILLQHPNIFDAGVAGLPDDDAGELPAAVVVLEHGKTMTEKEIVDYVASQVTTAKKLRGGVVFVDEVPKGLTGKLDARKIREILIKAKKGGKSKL
In short: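 Quantitative HTS format; KM concentrations of both substrates. Purified P. pyralis FLuc activity quantified from luminescence images.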

[3] = qHTS assay to identify small molecule agonists of the constitutive androstane receptor (CAR) signaling pathway - cell viability counter screen (AID 1224836); note: nearly all actives have a fitted effect of over 45% in size; note: potency is the fitted concentration of half-maximal effect
In short: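 Counter screen multiplexed with the CAR reporter readout: HepG2 cells co-transfected with hCAR and the CYP2B6-2.2kb construct receive a 15-concentration compound series and 0.75 uM PK11195 (final), then CellTiter-Fluor fluorescence is read after 23 h.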

[4] = qHTS assay to identify small molecule antagonists of the constitutive androstane receptor (CAR) signaling pathway - cell viability counter screen (AID 1224837); note: nearly all actives have a fitted effect of over 45% in size; note: potency is the fitted concentration of half-maximal effect
In short: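 HepG2 cells stably expressing hCAR and a CYP2B6-2.2kb reporter were plated and pre-incubated 4 hr at 37 C/5% CO2, then given compounds at 15 concentrations plus 50 nM CITCO (final). After 23 hr, viability was read by CellTiter-Fluor fluorescence.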

[5] = target: Nuclear receptor subfamily 1 group I member 3 (Homo sapiens) (UniProt Q14994); assay: qHTS assay to identify small molecule antagonists of the constitutive androstane receptor (CAR) signaling pathway (AID 1224838); note: nearly all actives have a fitted effect of over 40% in size; note: potency is the fitted concentration of half-maximal effect
Nuclear receptor subfamily 1 group I member 3 (Homo sapiens), sequence (Q14994 whole entry, looked up): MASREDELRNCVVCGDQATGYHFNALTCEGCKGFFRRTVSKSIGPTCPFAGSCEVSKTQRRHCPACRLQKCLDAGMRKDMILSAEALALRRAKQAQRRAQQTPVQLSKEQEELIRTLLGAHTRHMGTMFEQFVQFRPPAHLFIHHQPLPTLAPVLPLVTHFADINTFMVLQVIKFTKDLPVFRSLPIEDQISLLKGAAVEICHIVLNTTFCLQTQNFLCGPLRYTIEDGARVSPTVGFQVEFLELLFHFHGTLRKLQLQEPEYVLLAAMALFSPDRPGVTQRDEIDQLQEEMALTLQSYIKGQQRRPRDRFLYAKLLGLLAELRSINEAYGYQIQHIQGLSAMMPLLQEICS
In short: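 HepG2 cells stably co-transfected with hCAR and a CYP2B6-2.2kb luciferase reporter were seeded 4 h before compound addition at 15 concentrations. Cells were stimulated with 50 nM CITCO (final) for 24 h at 37 C; luciferase luminescence was then read.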

[6] = target: Nuclear receptor subfamily 1 group I member 3 (Homo sapiens) (UniProt Q14994); assay: qHTS assay to identify small molecule agonists of the constitutive androstane receptor (CAR) signaling pathway (AID 1224839); note: nearly all actives have a fitted effect of over 15% in size
In short: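 A 15-concentration quantitative screen uses HepG2 cells co-transfected stably with human CAR and CYP2B6-2.2kb reporter. Treatment lasts 24 h with 0.75 uM PK11195 final present; ONE-Glo luminescence is the signal.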

[7] = qHTS assay to identify small molecule antagonists of the estrogen related receptor signaling pathway with the pleiotropic PPARgamma coactivator (PGC) from Tox21 10K library - cell viability counter screen (AID 1224840; active = well fitted cell-killing curve with a large enough effect in the repeat runs, not every such curve was filed as active; note: nearly all actives have a fitted effect of over 40% in size; note: potency is the fitted concentration of half-maximal effect)
In short: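 PGC/ERR cells were seeded at 2,000 cells/well and left 6 hours at 37 C/5% CO2 before pin-tool addition of compounds in DMSO. After 17.5 hours at 37 C, CellTiter-Fluor was added and fluorescence read 30 minutes later.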

[8] = qHTS assay to identify small molecule antagonists of the estrogen related receptor signaling pathway with the pleiotropic PPARgamma coactivator (PGC) from Tox21 10K library (AID 1224841; call rule not given here; note: actives are mostly falling curves and most rising ones were filed inactive; nearly all actives have a fitted effect of over 50% in size; note: potency is the fitted concentration of half-maximal effect)
In short: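 PGC/ERR reporter cells were seeded at 2,000 cells/well and held 6 hours at 37 C/5% CO2 before pin-tool addition of compounds in DMSO. After 18 hours at 37 C, One-Glo was added and luminescence read after 30 minutes at room temperature.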

[9] = qHTS assay to identify small molecule agonists of the estrogen related receptor signaling pathway with the pleiotropic PPARgamma coactivator (PGC) from Tox21 10K library (AID 1224842); note: nearly all actives have a fitted effect of over 15% in size
In short: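 PGC/ERR reporter cells (NTP line) were seeded 2,000 per well, rested 6 h at 37 C/5% CO2, then pin-dosed with compounds in DMSO for 18 h at 37 C; luciferase read by One-Glo luminescence after 30 min at room temperature.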

[10] = target: Thyrotropin receptor (Homo sapiens) (UniProt P16473); assay: qHTS assay to identify small molecule agonists of the thyroid stimulating hormone receptor (TSHR) signaling pathway (AID 1224843; calls by dose curve; note: nearly all actives have a fitted effect of over 45% in size)
Thyrotropin receptor (Homo sapiens), sequence (P16473 whole entry, looked up): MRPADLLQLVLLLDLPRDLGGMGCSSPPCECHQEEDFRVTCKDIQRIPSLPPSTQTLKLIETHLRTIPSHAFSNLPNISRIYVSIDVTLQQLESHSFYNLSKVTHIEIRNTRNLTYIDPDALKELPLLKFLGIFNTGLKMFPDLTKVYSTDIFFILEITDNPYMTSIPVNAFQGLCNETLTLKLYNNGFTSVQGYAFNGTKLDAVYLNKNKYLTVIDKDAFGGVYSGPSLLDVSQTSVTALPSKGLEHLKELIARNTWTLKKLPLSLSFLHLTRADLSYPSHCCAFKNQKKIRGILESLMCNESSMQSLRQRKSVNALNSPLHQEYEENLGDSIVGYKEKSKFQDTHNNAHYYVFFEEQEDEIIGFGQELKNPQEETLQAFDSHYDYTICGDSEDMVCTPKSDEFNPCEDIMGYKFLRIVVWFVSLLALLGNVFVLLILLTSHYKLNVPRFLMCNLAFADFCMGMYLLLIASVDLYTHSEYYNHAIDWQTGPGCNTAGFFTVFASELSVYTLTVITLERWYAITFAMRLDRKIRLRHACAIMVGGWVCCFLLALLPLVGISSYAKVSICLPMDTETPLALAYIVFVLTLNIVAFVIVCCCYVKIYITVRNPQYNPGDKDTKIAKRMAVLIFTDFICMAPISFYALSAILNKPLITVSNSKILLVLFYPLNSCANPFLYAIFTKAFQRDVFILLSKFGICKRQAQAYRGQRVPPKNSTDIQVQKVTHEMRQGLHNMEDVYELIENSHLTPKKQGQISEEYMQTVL
In short: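 Cell line HEK293 with TSHR; density 800/well. Exposure 30 min RT. Readout HTRF cAMP (cAMP-d2/anti-cAMP-cryptate), 1 h RT before reading.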

[11] = qHTS assay to identify small molecule agonists of the hypoxia (HIF-1) signaling pathway - cell viability counter screen (AID 1224844; calls by dose curve; note: nearly all actives have a fitted effect of over 50% in size; note: potency is the fitted concentration of half-maximal effect)
In short: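 HRE-bla ME-180 cells in medium with 0.5% dialyzed FBS were preincubated 5 hrs at 37C, exposed to compounds for 17 hrs, then viability was read as CellTiter-Glo luminescence after 30 min at room temperature, in the reporter wells.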

[12] = qHTS assay to identify small molecule agonists of H2AX (AID 1224845; active = well fitted activation curve with a large enough effect in the signal ratio in the repeat runs, not every such curve was filed as active; the % refers to the signal ratio)
In short: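 Wild-type CHO-K1 cells plated overnight, then exposed 3 hr at 37C to compounds at 15 concentrations (0.76% DMSO). Lysed, then HTRF anti-pH2AX(S139)-cryptate/anti-H2AX-d2 detection after 24 hr at room temperature; emissions 665 and 620 nm.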

[13] = qHTS assay to identify small molecule agonists of the hypoxia (HIF-1) signaling pathway (AID 1224846; active = well fitted activation curve with a large enough effect in the signal ratio in the repeat runs, not every such curve was filed as active; the % refers to the signal ratio)
In short: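 HRE-bla ME-180 cells (beta-lactamase reporter under hypoxia response element) were plated at 2,000 cells/well in medium with 0.5% dialyzed FBS, rested 5 hrs, then given compounds in DMSO for 17 hrs at 37C, 5% CO2. Reporter induction was read with CCF4-AM FRET substrate.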

[14] = qHTS assay to identify small molecule agonists of H2AX - cell viability counter screen (AID 1224847; calls by dose curve; note: nearly all actives have a fitted effect of over 30% in size; note: potency is the fitted concentration of half-maximal effect; for activity change, negative = cytotoxicity: top concentration of the series differs between compounds)
In short: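 We seed wild-type CHO-K1 cells overnight, treat them for 3 hr at 37C with compounds in 15-concentration series, and quantify remaining viability by CellTiter-Glo luminescence.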

[15] = qHTS assay to identify small molecule antagonists of the estrogen related receptor (ERR) signaling pathway from Tox21 library (AID 1224848); note: nearly all actives have a fitted effect of over 50% in size; note: potency is the fitted concentration of half-maximal effect
In short: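 Screening used an ERR reporter line supplied by NTP, exposed for 18 h at 37 C to library compounds delivered in DMSO. Signal was luciferase luminescence developed with ONE-Glo at room temperature for 30 min.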

[16] = qHTS assay to identify small molecule agonists of the estrogen related receptor (ERR) signaling pathway from Tox21 library (AID 1224849; calls by dose curve; note: nearly all actives have a fitted effect of over 15% in size); settings: ERR reporter cell line, ONE-Glo luciferase, 18 h; at 92.4 µM (top of the series) unless noted
In short: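 ERR reporter cell line (NTP) seeded, rested 6 h at 37 C/5% CO2, then pinned with Tox21 compounds in DMSO. After 18 h at 37 C, ONE-Glo luciferase luminescence was read following 30 min at room temperature.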

[17] = qHTS RealTime-Glo MT Cell Viability Assay in HepG2 cells - 24 hour (AID 1224867); note: nearly all actives have a fitted effect of over 50% in size; note: potency is the fitted concentration of half-maximal effect
In short: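 Viability was tracked continuously by NanoLuc luminescence from prosubstrate reduced by living HepG2 cells, at successive time points over 40 h of compound exposure. Cells with reagent were preincubated 5 h at 37 °C before compound addition.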

[18] = qHTS RealTime-Glo MT Cell Viability Assay in HEK293 cells - 32 hour (AID 1224868); note: nearly all actives have a fitted effect of over 50% in size; note: potency is the fitted concentration of half-maximal effect; for activity change, negative = cytotoxic: top concentration of the series differs between compounds
In short: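 Viability tracked continuously by luminescence as live cells reduce a prosubstrate for NanoLuc; HEK293 cells preincubated 5 h, compound-treated at 37 C, and read at 0, 8, 16, 24, 32 and 40 h.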

[19] = A CellTox Green Cytotoxicity Assay to monitor cytotoxicity in HEK293 cells - 0 hour (AID 1224869); note: nearly all actives have a fitted effect of over 50% in size
In short: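 HEK293 cells premixed with CellTox Green dye were seeded at 600 cells/well and left 5 h at 37 C/5% CO2 before pin transfer of 23 nL compound in DMSO. Fluorescence from dye bound to dead-cell DNA was read during 40 h treatment.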

[20] = qHTS RealTime-Glo MT Cell Viability Assay in HepG2 cells - 40 hour (AID 1224870); note: nearly all actives have a fitted effect of over 50% in size; note: potency is the fitted concentration of half-maximal effect
In short: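 HepG2 cells mixed with RealTime-Glo MT reagents (NanoLuc plus cell-permeant prosubstrate) were seeded at 600 cells/well, incubated 5 h at 37 C/5% CO2, then pinned with compounds in DMSO; nonlytic luminescence tracked viability during 40 h treatment.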
% is set by controls: 0 for no effect and ±100 for the full control effect.

O=[N+]([O-])c1ccccc1-c1ccccc1
inactive: Potency [1] | Potency [2] | Potency [3] | Potency [4] | Potency [5] | Potency [6] | Potency [7] | Potency [8] | Potency [9] | Potency [10] | Potency [11] | Potency [12] | Potency [13] | Potency [14] | Potency [15] | activity change, positive = activation [16] -1.13% | Potency [17] | Potency [18] | Potency [19] | Potency [20]

O=C1C2(Cl)C3(Cl)C4(Cl)C(Cl)(Cl)C5(Cl)C3(Cl)C1(Cl)C5(Cl)C24Cl (stereo not drawn)
active: Potency [1] 53.6 µM and 58.5 µM | Potency [3] 60.1 µM | Potency [4] 60.1 µM | Potency [5] 23.9 µM and 52.2 µM | Potency [7] 47.8 µM and 58.5 µM | Potency [8] 53.6 µM | Potency [11] 21.5 µM | Potency [14] 49.6 µM and 96.5 µM | Potency [15] 26.9 µM and 58.5 µM | Potency [17] 42.9 µM and 46.9 µM | Potency [18] 19.2 µM and 41.8 µM | Potency [20] 54 µM and 46.9 µM
inactive: Potency [2] | Potency [6] | activity change, positive = activation [16] -74.4% and -66.3% | Potency [19]

Clc1c(Cl)c(Cl)c(Cl)c(Cl)c1Cl
inactive: viability change, negative = cytotoxic [1] 3.08% [at 8.39 µM] | activity change, negative = inhibition [2] 2.81% [at 10.5 µM] | viability change, negative = cytotoxic [3] -2.28% [at 8.39 µM] | activity change, negative = cytotoxicity [4] 2.2% [at 8.39 µM] | activity, negative = inhibition [5] 2.04% [at 8.39 µM] | activation [6] -1% [at 8.39 µM] | viability change, negative = cytotoxic [7] 8.1% [at 8.39 µM] | activation [10] -17.5% [at 8.39 µM] | activity change, negative = cytotoxicity [11] 4.74% [at 6.97 µM] | activation (H2AX phosphorylation) [12] -0.165% [at 14 µM] | activation [13] -0.723% [at 7.01 µM] | activity change, negative = cytotoxicity [14] -1.8% [at 14 µM] | activity change, negative = cytotoxic [18] 0.699% [at 6.97 µM] | cytotoxicity [19] -0.372% [at 6.97 µM] | activity change, negative = cytotoxic [20] 0.985% [at 6.97 µM]

O=[N+]([O-])c1ccc(Cl)c(Cl)c1Cl
inactive: Potency [1] | Potency [2] | Potency [3] | Potency [4] | Potency [5] | Potency [6] | Potency [7] | Potency [8] | Potency [10] | Potency [11] | Potency [12] | Potency [15] | activity change, positive = activation [16] -11% | Potency [17] | Potency [19] | Potency [20]

C#CCO
inactive: Potency [1] | Potency [2] | Potency [3] | Potency [4] | Potency [5] | Potency [6] | Potency [7] | Potency [10] | Potency [11] | Potency [12] | Potency [13] | Potency [14] | Potency [17] | Potency [18] | Potency [19] | Potency [20]

Nc1nc(N)nc(Cl)n1
inactive: Potency [1] | Potency [2] | Potency [3] | Potency [4] | Potency [5] | Potency [6] | Potency [7] | Potency [10] | Potency [11] | Potency [12] | Potency [13] | Potency [17] | Potency [18] | Potency [19] | Potency [20]

CN(C)CCc1c[nH]c2ccccc12
inactive: Potency [1] | Potency [2] | Potency [3] | Potency [4] | Potency [5] | Potency [6] | Potency [7] | Potency [10] | Potency [11] | Potency [12] | Potency [13] | Potency [14] | Potency [18] | Potency [19] | Potency [20]
